VP16 counter: VP16 counterscreen qHTS for inhibitors of ROR gamma transcriptional activity | Drosophila S2 Gal4-VP16 UAS-luciferase, luminescence, 20 h | Potency, µM (doses to about 53.6 µM), most hits filed as inhibitors | 310,000 compounds, 3.5% hits;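 note: Gal4-VP16 expression switched on by copper sulfate through the metallothionein promoter; nearly all actives have a fitted effect of over 50% in size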
KinaseGlo FLuc: Counterscreen for Luciferase (Kinase-Glo TM) Inhibition | Luciferin 4-monooxygenase (Photuris pensylvanica), Q27757 | Kinase-Glo luciferase, ATP luminescence, 8 min | Potency, µM (highest dose often 38.3 µM), most hits filed as inhibitors | 200,000 compounds, 0.28% hits | AID 1379, 2008; note: nearly all actives have a fitted effect of over 60% in size
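Substrate mix (final 50 mM imidazole pH 7.2, 50 mM KCl, 7 mM MgCl2, 10 uM ATP, 0.01% Tween 20, 0.05% BSA) plus pin-tool compound, then Kinase-Glo detection mix; 8 min ambient, luminescence read.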
RORgamma inh: qHTS for inhibitors of ROR gamma transcriptional activity; Nuclear receptor ROR-gamma (Mus musculus), P51450; Drosophila S2 Gal4-RORgamma UAS-luciferase reporter, 20 h; Potency, µM (top dose mostly 53.6 µM), actives largely listed as inhibitors; 310,000 compounds, 5.4% hits; AID 2551, 2010; note: nearly all actives have a fitted effect of over 60% in size
Target sequence (P51450 whole entry, looked up, the tested form may be a part): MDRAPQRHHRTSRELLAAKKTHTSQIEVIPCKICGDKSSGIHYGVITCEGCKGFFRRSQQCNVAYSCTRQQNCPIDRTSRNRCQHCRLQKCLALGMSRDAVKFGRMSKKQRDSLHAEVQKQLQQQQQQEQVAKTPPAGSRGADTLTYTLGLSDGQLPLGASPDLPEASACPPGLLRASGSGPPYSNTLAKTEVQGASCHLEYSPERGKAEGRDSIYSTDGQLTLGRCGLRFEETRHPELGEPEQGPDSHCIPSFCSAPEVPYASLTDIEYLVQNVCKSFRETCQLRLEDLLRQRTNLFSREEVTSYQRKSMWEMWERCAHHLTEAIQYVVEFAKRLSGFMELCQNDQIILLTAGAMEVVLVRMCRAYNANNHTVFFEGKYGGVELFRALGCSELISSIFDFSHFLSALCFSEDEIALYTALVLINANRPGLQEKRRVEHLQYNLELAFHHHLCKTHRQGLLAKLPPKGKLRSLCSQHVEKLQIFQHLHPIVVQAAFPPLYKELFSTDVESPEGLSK
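Luciferase reporter read in Schneider cells carrying Gal4-RORγ (mouse) and UAS-Photinus luciferase; cells given compound 1 h before 700 uM copper sulfate induction, then incubated 20 h at ambient temperature.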
Large screens that a line does not name were inactive. In the library only some 6.4% were active in any assay of this set; here they are far more common. Calls come from the whole dose curve; as a rule, active = well fitted curve in the direction sought with a large enough effect; inconclusive = small, poorly fitted or top-dose-only effect, or another doubt; inactive = no such curve, though single readings can be large; an effect the other way counts as inactive or inconclusive.

CCOc1ccc(C(=O)Nc2ccc(NC(=O)c3cccs3)cc2)cc1[N+](=O)[O-]	VP16 counter inconclusive, RORgamma inh 14.1µM
Cc1ccc(N(CC(=O)NCc2ccco2)C(=O)CCC(=O)Nc2nccs2)cc1C	none (no result: KinaseGlo FLuc)
COc1ccc(OC)c(CCNC(=O)CCc2nnc3ccc(N4CCOCC4)nn23)c1	none (no result: KinaseGlo FLuc)
O=C1CC(N(O)C2CC(=O)N(Cc3ccccc3)C2=O)C(=O)N1Cc1ccccc1 (centres undefined)	VP16 counter inconclusive
Cc1onc(-c2ccccc2Cl)c1C(=O)NC(=S)Nc1ccc(C(C)C)cc1	VP16 counter inconclusive, RORgamma inh 1.78µM (no result: KinaseGlo FLuc)
O=C1C(C=Nc2ccc(F)cc2)=C(O)c2ccccc21	KinaseGlo FLuc inconclusive
Cn1c(CNC(=O)c2ccccc2F)nnc1SCC(=O)c1ccccc1	none (no result: KinaseGlo FLuc)
CN1C(=O)Cc2cc(S(=O)(=O)NCc3c(F)cccc3Cl)ccc21	none (no result: KinaseGlo FLuc)
CC(/C=N/NC(=O)c1ccccc1F)c1ccccc1 (centres undefined)	none (no result: KinaseGlo FLuc)
O=C1[C@@H]2[C@H]3[C@H](O)[C@H](O)C/C(=N/OCc4ccccc4)[C@@H]3CC[C@H]2C(=O)N1c1ccc(F)cc1F	none (no result: KinaseGlo FLuc)
O=C1c2ccccc2NC(c2ccc(O)cc2)N1c1ccccc1 (centres undefined)	none (no result: KinaseGlo FLuc)
NC(=S)N/N=C/c1ccc(C23CC4CC(CC(C4)C2)C3)cc1	VP16 counter 2.8µM, RORgamma inh 0.45µM (no result: KinaseGlo FLuc)
CC(=O)c1c(C)[nH]c(C(=O)Nc2ccc(F)cc2F)c1C	none (no result: KinaseGlo FLuc)
CCOCCCNC(=S)N1CCCN(c2nc3c(C)c(C)ccc3cc2C#N)CC1	none
COCCn1c(=O)cnc2cnc(Oc3ccccc3)nc21	none (no result: KinaseGlo FLuc)
O=C(NC(=S)N1CCc2ccccc21)c1ccccc1Cl	VP16 counter 1µM, RORgamma inh 0.447µM (no result: KinaseGlo FLuc)
COc1cc2c(cc1OC)C(c1ccc(-c3ccccc3Cl)o1)=NCC2	VP16 counter 11.2µM, RORgamma inh 11.2µM
S=C1NC[C@H](CC2CCCCC2)N1CCCCC1CCCCC1	VP16 counter 3.2µM, RORgamma inh 1.1µM (no result: KinaseGlo FLuc)
O=C(C/C=N\OCc1ccc([N+](=O)[O-])cc1)Nc1ccc(F)cc1F	none
COc1ccccc1CNC(=O)[C@@H]1CCCN1S(=O)(=O)c1ccc(C)cc1	none
COc1ccc(C)cc1NC(=O)Nc1ccc(C(=O)N2CCCC2)cc1	none (no result: KinaseGlo FLuc)
CCC1=NN2C(=N)/C(=C\c3cccn3-c3ccc(Cl)cc3)C(=O)N=C2S1	RORgamma inh inconclusive
CNC(=S)N1CCN(c2ccc([N+](=O)[O-])cc2)CC1	none
CCOc1cc(N2CCOCC2)c(OCC)cc1NC(=O)Cc1ccccc1	none (no result: KinaseGlo FLuc)
FC(F)OC(Cl)C(F)(F)F (centres undefined)	none (no result: KinaseGlo FLuc)
COc1cccc(/C=N/Nc2ncccc2[N+](=O)[O-])c1OC	VP16 counter 4.5µM, RORgamma inh 1.3µM (no result: KinaseGlo FLuc)
Cc1ccc(C(=O)NC(=S)N2CCN(c3ccccc3F)CC2)cc1	VP16 counter 2.8µM, RORgamma inh 0.89µM
Cn1cnc([N+](=O)[O-])c1Sc1ncn[nH]1	none (no result: KinaseGlo FLuc)
Cn1cc(C(N)=O)c2ccccc21	none
CC1(CC(=O)Nc2ccccc2)NC(=S)N(c2ccccc2)N1 (centres undefined)	RORgamma inh 7.9µM
CCOc1ccccc1NC(=S)NC1CC2CCC1C2 (centres undefined)	VP16 counter 7.08µM, RORgamma inh 2.82µM (no result: KinaseGlo FLuc)
O=C(CNC(=O)c1ccc2c(c1)OCO2)N/N=C/c1cc(Br)ccc1O	VP16 counter inconclusive, RORgamma inh 20µM (no result: KinaseGlo FLuc)
Nc1ccc2nc(CCCO)[nH]c2c1	none (no result: KinaseGlo FLuc)
Cc1nc2ccccc2c2oc(C(=O)NCc3ccccn3)cc12	none
Cn1cccc1C(=O)N1CCC[C@@]2(CCN(c3ccccn3)C2)C1	none
O=C(c1ccco1)N1CCN(c2cc(N3CCOCC3)c(F)cc2[N+](=O)[O-])CC1	none
CC(=O)NC(=S)Nc1cccc2ccc(C)nc12	VP16 counter 12.6µM, RORgamma inh 2.82µM (no result: KinaseGlo FLuc)
COCCN(C(=O)CCc1nnc(CCc2c[nH]c3ccccc23)o1)C(C)C	none (no result: KinaseGlo FLuc)
O=C(NNC(=S)NC(=O)c1ccccc1)c1ccc([N+](=O)[O-])cc1	VP16 counter 1.4µM, RORgamma inh 3.5µM (no result: KinaseGlo FLuc)
COc1cc(C(=O)NC(=S)Nc2ccc3c(c2)OCO3)cc(OC)c1OC	VP16 counter inconclusive, RORgamma inh 14µM (no result: KinaseGlo FLuc)
COc1ccc(S(=O)(=O)NC2CCSc3ccccc32)cc1OC (centres undefined)	none (no result: KinaseGlo FLuc)
CCN1C(=O)C2(C(C#N)=C(N)Oc3c2c(C)nn3-c2ccccc2)c2ccccc21 (centres undefined)	VP16 counter inconclusive, RORgamma inh inconclusive
N=c1c2c(ncn1CCCO)Oc1c(ccc3ccccc13)C2c1ccccc1 (centres undefined)	VP16 counter inconclusive, RORgamma inh 17.8µM (no result: KinaseGlo FLuc)
COc1ccccc1N1CCN(C(c2ccccc2Cl)c2nnnn2C(C)(C)C)CC1 (centres undefined)	VP16 counter inconclusive, RORgamma inh inconclusive
Cn1ccnc1C1CCCCN1Cc1nc(-c2ccc(Cl)cc2)no1 (centres undefined)	VP16 counter inconclusive, RORgamma inh 10µM
CC(NC(=O)CN(C)Cc1nc2ccccc2c(=O)[nH]1)c1ccccc1 (centres undefined)	none
COc1ccc(NC(=S)NC(NC(=O)/C=C/c2ccccc2)C(Cl)(Cl)Cl)cc1 (centres undefined)	VP16 counter inconclusive, RORgamma inh inconclusive
Cc1ccc(C(c2c(C)n(C)n(-c3ccccc3)c2=O)c2c(C)n(C)n(-c3ccccc3)c2=O)s1	VP16 counter 7.08µM, RORgamma inh 4.47µM
CC1=C(C(=O)Nc2cc(C(=O)NCCCOC(C)C)ccc2C)SCCO1	none (no result: KinaseGlo FLuc)
O=C(NC1CCCCCCC1)c1cc(F)c(F)cc1Cl	none
CC1CCCC(NC(=O)NC(=O)CCl)C1C (centres undefined)	VP16 counter 5µM, RORgamma inh 3.2µM
O=C(CNC(=O)c1ccccc1Br)N/N=C/c1cccs1	none (no result: KinaseGlo FLuc)
COC(=O)c1c(C)cc(C)n2c1nc1ccccc12	RORgamma inh 10µM
Cc1[nH]n(-c2cccc3ccccc23)c(=O)c1/C=N/NC(=O)c1cccc([N+](=O)[O-])c1	VP16 counter 3.5µM, RORgamma inh 2.8µM
Cc1nc2cnc(Oc3ccccc3)nc2n(CCc2ccccc2)c1=O	none
Cc1ccc(C(=O)N2CC(=O)Nc3ccc(F)cc3C2c2ccc(F)cc2)cc1[N+](=O)[O-] (centres undefined)	RORgamma inh inconclusive
S=c1[nH]nc(CCc2ccc(Cl)cc2)o1	VP16 counter inconclusive, RORgamma inh 7.9µM
CC(CC(=O)NCc1ccc(Cl)cc1)c1ccccc1 (centres undefined)	none (no result: KinaseGlo FLuc)
CC1CN(Cc2nnc(-c3ccccc3)o2)CC(C)O1 (centres undefined)	none
CN(Cc1ccccc1)C(=S)NC(=O)c1ccc(-c2ccccc2)cc1	VP16 counter 0.0891µM, RORgamma inh 0.282µM
COc1ccc(-c2c(-c3ccc(OCC(=O)NN)cc3O)n[nH]c2C)cc1OC	none (no result: KinaseGlo FLuc)
COc1ccccc1-n1c(CCn2nc(C)c(Br)c2C)n[nH]c1=S	VP16 counter inconclusive, RORgamma inh 10µM
CN(C)CCCNC(=S)Nc1ccc(-c2ccccc2)cc1	none (no result: KinaseGlo FLuc)

High-throughput results as filed in PubChem.
